Results taken from publication PMC5540273 (PLoS ONE, 2017).

What was measured:
Settings in all cases: concentration: 1 μM, replicates: in singlicate; n = 1
MYO3B = system: MYO3B
NDR1 = system: T1, NDR1
T1 construct: gene STK38

NDR2 = system: NDR2
NEK10 = system: NEK10
NEK11 = system: NEK11
NEK1 = system: NEK1
NEK2 = system: NEK2
NEK3 = system: NEK3
NEK4 = system: NEK4
NEK5 = system: NEK5
NEK6 = system: NEK6
NEK7 = system: NEK7
NEK9 = system: NEK9
NIK = system: T2, NIK
T2 construct: gene MAP3K14

NIM1 = system: T3, NIM1
T3 construct: gene MGC42105

NLK = system: NLK
OSR1 = system: T4, OSR1
T4 construct: gene OXSR1

PAK1 = system: PAK1
PAK2 = system: PAK2
PAK3 = system: PAK3
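Further: KINOMEscan kinase panel screen.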

Row | SMILES | %Inh (MYO3B) [%] | %Inh (NDR1) [%] | %Inh (NDR2) [%] | %Inh (NEK10) [%] | %Inh (NEK11) [%] | %Inh (NEK1) [%] | %Inh (NEK2) [%] | %Inh (NEK3) [%] | %Inh (NEK4) [%] | %Inh (NEK5) [%] | %Inh (NEK6) [%] | %Inh (NEK7) [%] | %Inh (NEK9) [%] | %Inh (NIK) [%] | %Inh (NIM1) [%] | %Inh (NLK) [%] | %Inh (OSR1) [%] | %Inh (PAK1) [%] | %Inh (PAK2) [%] | %Inh (PAK3) [%]
1 | COc1ccc(Nc2nccc(N3CCC(NC(=O)Nc4cccc(C(C)=O)c4)C3)n2)cc1 (stereo not shown) [GSK1379731] | 0 | 0 | 0 | 13 | 15 | 0 | 0 | 0 | 13 | 3 | 0 | 0 | 0 | 2 | 12 | 0 | 16 | 0 | 6 | 0
2 | COc1cc2c(cc1OC[C@@H](O)CO)ncc1c3ccc(C#N)cc3[nH]c21 | 0 | 62 | 15 | 18 | 0 | 0 | 23 | 37 | 0 | 0 | 0 | 0 | 0 | 60 | 30 | 0 | 0 | 0 | 0 | 0
3 | N#Cc1c(N2CCOCC2)sc(-c2ccn[nH]2)c1-c1ccc(Cl)cc1 | 32 | 7 | 0 | 4 | 0 | 9 | 0 | 23 | 0 | 0 | 17 | 0 | 0 | 8 | 54 | 0 | 0 | 10 | 17 | 27
4 | N#Cc1ccc(-c2cc(-c3c[nH]nc3-c3ccccn3)ccn2)cc1 [GW693028] | 0 | 14 | 0 | 11 | 5 | 0 | 0 | 8 | 20 | 5 | 0 | 0 | 0 | 18 | 35 | 16 | 4 | 8 | 9 | 0
5 | Cc1cn2c(=O)cc(N3CCOCC3)nc2n1Cc1cccc(Cl)c1Cl [GSK2334006] | 0 | 10 | 0 | 10 | 0 | 0 | 14 | 0 | 4 | 14 | 18 | 0 | 8 | 0 | 7 | 9 | 1 | 12 | 10 | 15
6 | CC(=O)Nc1ccc(COc2ccc(Nc3ccnc4cc(-c5ccccn5)ccc34)cc2)cc1.Cl [GW440148] | 2 | 20 | 37 | 3 | 0 | 0 | 8 | 6 | 0 | 10 | 0 | 0 | 20 | 0 | 23 | 0 | 0 | 15 | 0 | 22
7 | Cc1cccc(-c2nc(Nc3ccc4ncsc4c3)c3ccccc3n2)n1 [GW867588] | 16 | 14 | 4 | 5 | 0 | 0 | 0 | 0 | 0 | 0 | 8 | 0 | 0 | 0 | 17 | 14 | 0 | 0 | 45 | 19
8 | O=C1NC(=O)C(N2CCc3ccccc32)=C1c1cccc(Cl)c1 [SB-408010] | 21 | 6 | 7 | 43 | 0 | 3 | 12 | 14 | 0 | 0 | 9 | 0 | 0 | 0 | 0 | 12 | 0 | 9 | 44 | 0
9 | Cl.Nc1ncnc2occ(-c3ccc(NC(=O)Nc4cc(C(F)(F)F)ccc4F)cc3)c12 [SB-707548] | 57 | 29 | 40 | 1 | 0 | 40 | 37 | 1 | 5 | 30 | 0 | 0 | 76 | 36 | 28 | 26 | 3 | 24 | 30 | 15
10 | NS(=O)(=O)CCc1cccc(Nc2nccc(-c3c(-c4cccc(NC(=O)c5c(F)cccc5F)c4)nn4ccccc34)n2)c1 [GSK336735] | 4 | 18 | 0 | 7 | 0 | 0 | 22 | 0 | 19 | 8 | 8 | 11 | 57 | 4 | 15 | 84 | 10 | 26 | 12 | 36
11 | C[C@@H](Oc1cc(-n2cnc3ccc(NC(=O)NC(C)(C)C)cc32)sc1C(N)=O)c1ccccc1Cl [GSK346294] | 0 | 17 | 17 | 0 | 0 | 0 | 5 | 5 | 0 | 26 | 0 | 4 | 16 | 21 | 19 | 19 | 18 | 15 | 14 | 15
12 | O=c1cc(N2CCOCC2)nc2n(Cc3cccc(F)c3)ccn12 [GSK2297430] | 0 | 0 | 0 | 24 | 0 | 0 | 0 | 0 | 0 | 0 | 0 | 0 | 7 | 7 | 0 | 0 | 1 | 18 | 9 | 79
13 | Fc1ccc(-c2nn3c(OCC(F)(F)F)cccc3c2-c2ccncc2)cc1 [GW514784] | 0 | 11 | 44 | 11 | 44 | 2 | 8 | 0 | 0 | 2 | 0 | 0 | 4 | 56 | 0 | 65 | 20 | 0 | 0 | 0
14 | COc1ccc(S(=O)(=O)NC2CCN(c3cc(C)nc(Nc4cccc(C#N)c4)n3)CC2)cc1.O=C(O)C(F)(F)F [GSK1653539] | 0 | 35 | 0 | 23 | 0 | 0 | 3 | 0 | 0 | 2 | 0 | 0 | 0 | 5 | 0 | 50 | 0 | 3 | 0 | 0
15 | O=C1Cc2cc(Nc3nc(NCc4cccc(S(=O)(=O)C(F)(F)F)c4)ncc3C(F)(F)F)ccc2N1 | 0 | 9 | 0 | 36 | 0 | 10 | 9 | 12 | 5 | 14 | 14 | 0 | 0 | 4 | 26 | 4 | 4 | 0 | 0 | 1
16 | Cc1nnc(-c2ccc(C)c(-c3ccc(C(=O)Nc4ccc(NS(C)(=O)=O)cc4)cc3)c2)o1 [GW702865] | 0 | 20 | 18 | 6 | 33 | 0 | 0 | 0 | 0 | 8 | 0 | 0 | 7 | 16 | 19 | 0 | 0 | 10 | 0 | 0
17 | O=C(NOCC1CC1)c1ccc(F)c(F)c1Nc1ccc(I)cc1Cl | 0 | 0 | 0 | 0 | 0 | 0 | 0 | 26 | 0 | 0 | 0 | 0 | 0 | 0 | 0 | 0 | 0 | 0 | 0 | 0
18 | O=C(NCCCN1CCOCC1)c1cccc(Nc2nccc(Nc3ccc(Oc4ccccc4)cc3)n2)c1 [GW663929] | 0 | 40 | 41 | 0 | 13 | 11 | 6 | 5 | 0 | 24 | 15 | 28 | 28 | 3 | 28 | 27 | 0 | 9 | 15 | 0
19 | COCCNC(=O)c1ccc(-c2cc(C(=O)NC3CC3)cc(F)c2C)cc1 [GW868318] | 24 | 33 | 21 | 3 | 27 | 0 | 0 | 26 | 14 | 8 | 22 | 0 | 0 | 48 | 59 | 11 | 30 | 20 | 49 | 27
20 | CCCCCc1nc2c(N)ncnc2n1CCCCC [SKF-97255] | 10 | 31 | 7 | 16 | 0 | 18 | 0 | 28 | 0 | 0 | 2 | 0 | 0 | 0 | 27 | 0 | 0 | 12 | 67 | 4
